Laboratory results taken from PubChem BioAssay (Tox21).
Values without a mark were called inactive. Inconclusive results are not listed. Where a call stands in place of a potency, no number is given. Calls of active or inactive are those of the source. Unless noted, calls come from the whole dose curve; as a rule, active = well fitted curve in the direction sought with a large enough effect in the repeat runs; inconclusive = weak or mixed curves; inactive = no such curve, though single readings can be large; an effect the other way counts as inactive or inconclusive.

Experiments:
[1] = Caspase-3/7 induction in HepG2 cells by small molecules, qHTS assay (AID 1346978); note: nearly all actives have a fitted effect of over 15% in size; note: potency is the fitted concentration of half-maximal effect
Procedure, shortened: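 Wild-type HepG2 cells, 2,000/well, settled 5 hr at 37 C and 5% CO2, then compound-treated for 17 hr; caspase-3/7 activity read by luminescent Caspase-Glo 3/7 after 30 min at room temperature.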

[2] = Caspase-3/7 induction in CHO-K1 cells by small molecules, qHTS cell viability counter screen (AID 1346979); note: nearly all actives have a fitted effect of over 35% in size; note: potency is the fitted concentration of half-maximal effect
Procedure, shortened: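 Following a 5hr settling period, CHO-K1 cells at 1,500 per well received DMSO-dissolved compounds. Cell viability was quantified 16hr later by CellTiter-Fluor fluorescence, measured after 1hr with reagent at 37C.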

[3] = Caspase-3/7 induction in CHO-K1 cells by small molecules, qHTS assay (AID 1346980); note: nearly all actives have a fitted effect of over 15% in size
Procedure, shortened: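 Wild-type CHO-K1 cells exposed to compounds for 17hr at 37 C, 5% CO2. Caspase-3/7 activity then measured by Caspase-Glo 3/7 luminescence after 30min at room temperature.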

[4] = Caspase-3/7 induction in HepG2 cells by small molecules, qHTS cell viability counter screen (AID 1346981); note: nearly all actives have a fitted effect of over 30% in size; note: potency is the fitted concentration of half-maximal effect
Procedure, shortened: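 Counter screen for cytotoxicity: HepG2 exposed 16 hr to compounds, then CellTiter-Fluor viability signal (fluorescence, 1 hr reagent incubation).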

[5] = biological target: Voltage-gated inwardly rectifying potassium channel KCNH2 (Homo sapiens) (UniProt Q12809); experiment: Human Ether-a-go-go-Related Gene (hERG) channel small molecule antagonists: fluorescence cell-based qHTS assay (AID 1671200); note: nearly all actives have a fitted effect of over 50% in size; note: potency is the fitted concentration of half-maximal effect
Sequence of Voltage-gated inwardly rectifying potassium channel KCNH2 (Homo sapiens) (Q12809 whole entry, looked up): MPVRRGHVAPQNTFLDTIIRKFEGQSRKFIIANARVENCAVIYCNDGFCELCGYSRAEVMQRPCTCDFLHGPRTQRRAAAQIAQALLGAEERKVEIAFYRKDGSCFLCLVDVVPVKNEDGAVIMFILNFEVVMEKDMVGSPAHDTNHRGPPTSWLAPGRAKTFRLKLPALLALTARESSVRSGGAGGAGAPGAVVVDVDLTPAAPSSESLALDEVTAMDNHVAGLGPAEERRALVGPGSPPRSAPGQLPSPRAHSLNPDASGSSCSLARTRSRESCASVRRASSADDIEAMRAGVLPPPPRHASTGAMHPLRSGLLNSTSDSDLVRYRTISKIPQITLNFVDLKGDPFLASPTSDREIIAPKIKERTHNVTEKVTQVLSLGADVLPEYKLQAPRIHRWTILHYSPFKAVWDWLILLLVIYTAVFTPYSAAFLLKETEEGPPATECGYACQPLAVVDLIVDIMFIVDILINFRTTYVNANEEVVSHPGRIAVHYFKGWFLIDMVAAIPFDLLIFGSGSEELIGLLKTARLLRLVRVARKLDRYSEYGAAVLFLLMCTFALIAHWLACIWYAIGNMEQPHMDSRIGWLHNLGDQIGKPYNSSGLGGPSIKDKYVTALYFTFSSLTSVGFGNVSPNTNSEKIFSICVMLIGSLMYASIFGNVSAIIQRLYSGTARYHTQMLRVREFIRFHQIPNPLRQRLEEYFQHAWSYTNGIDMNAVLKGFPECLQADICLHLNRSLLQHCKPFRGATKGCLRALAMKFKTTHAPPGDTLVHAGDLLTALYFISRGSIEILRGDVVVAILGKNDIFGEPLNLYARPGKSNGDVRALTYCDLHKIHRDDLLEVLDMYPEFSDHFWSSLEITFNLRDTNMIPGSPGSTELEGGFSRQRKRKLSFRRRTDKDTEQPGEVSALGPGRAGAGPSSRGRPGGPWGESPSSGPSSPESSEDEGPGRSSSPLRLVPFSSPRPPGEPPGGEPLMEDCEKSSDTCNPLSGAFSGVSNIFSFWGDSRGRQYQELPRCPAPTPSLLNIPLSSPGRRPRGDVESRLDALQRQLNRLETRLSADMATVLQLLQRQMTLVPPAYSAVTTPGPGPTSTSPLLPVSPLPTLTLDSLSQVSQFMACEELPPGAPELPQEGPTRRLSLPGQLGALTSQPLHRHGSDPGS
Procedure, shortened: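 In this thallium-flux screen, overnight-cultured U2OS cells bearing the channel are dye-loaded in darkness for an hour, rested 10 min at room temperature, and then monitored kinetically at 480/540 nm for two minutes post-stimulus.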

[6] = biological target: Nuclear receptor subfamily 1 group I member 2 (Homo sapiens) (UniProt O75469); experiment: Human pregnane X receptor (PXR) small molecule agonists, qHTS assay (AID 1346982); note: nearly all actives have a fitted effect of over 35% in size; note: potency is the fitted concentration of half-maximal effect
Sequence of Nuclear receptor subfamily 1 group I member 2 (Homo sapiens) (O75469 whole entry, looked up): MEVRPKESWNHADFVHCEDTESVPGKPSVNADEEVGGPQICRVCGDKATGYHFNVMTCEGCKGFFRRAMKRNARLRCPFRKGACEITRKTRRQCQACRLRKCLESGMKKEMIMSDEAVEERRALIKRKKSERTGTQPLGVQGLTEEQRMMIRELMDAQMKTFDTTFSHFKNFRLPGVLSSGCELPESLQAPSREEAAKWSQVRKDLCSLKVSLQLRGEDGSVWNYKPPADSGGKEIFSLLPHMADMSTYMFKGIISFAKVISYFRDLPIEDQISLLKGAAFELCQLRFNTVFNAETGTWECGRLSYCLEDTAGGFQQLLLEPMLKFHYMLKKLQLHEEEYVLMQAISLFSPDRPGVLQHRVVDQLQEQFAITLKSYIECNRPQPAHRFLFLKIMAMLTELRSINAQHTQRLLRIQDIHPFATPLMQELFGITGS
Procedure, shortened: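 Luminescence (ONE-Glo, 30 min RT) after 24 hr compound exposure of PXR-Luc HepG2 cells; cells rested 5 hr post-plating in 5% charcoal-stripped FBS medium.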

[7] = biological target: Acetylcholinesterase (Homo sapiens) (UniProt P22303); experiment: Acetylcholinesterase (AChE) small molecule antagonists: colormetric cell-based qHTS assay (AID 1347395; calls by dose curve; note: nearly all actives have a fitted effect of over 30% in size; note: potency is the fitted concentration of half-maximal effect)
Sequence of Acetylcholinesterase (Homo sapiens) (P22303 whole entry, looked up): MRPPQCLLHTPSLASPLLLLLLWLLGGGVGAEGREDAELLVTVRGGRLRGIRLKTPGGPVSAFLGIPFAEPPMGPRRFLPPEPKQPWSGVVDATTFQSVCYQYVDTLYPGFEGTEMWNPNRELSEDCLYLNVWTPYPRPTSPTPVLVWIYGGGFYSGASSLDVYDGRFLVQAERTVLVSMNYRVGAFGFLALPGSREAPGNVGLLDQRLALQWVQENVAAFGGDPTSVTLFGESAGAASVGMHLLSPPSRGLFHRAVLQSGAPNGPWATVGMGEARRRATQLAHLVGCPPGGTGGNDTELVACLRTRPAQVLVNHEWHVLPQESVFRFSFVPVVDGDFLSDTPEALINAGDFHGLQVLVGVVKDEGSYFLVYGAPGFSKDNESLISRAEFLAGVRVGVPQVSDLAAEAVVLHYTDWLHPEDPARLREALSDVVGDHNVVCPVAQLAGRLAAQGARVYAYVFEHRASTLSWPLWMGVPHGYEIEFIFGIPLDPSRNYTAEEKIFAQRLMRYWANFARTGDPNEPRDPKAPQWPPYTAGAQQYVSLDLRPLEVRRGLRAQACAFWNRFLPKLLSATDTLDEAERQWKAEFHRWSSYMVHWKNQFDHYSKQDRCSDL
Procedure, shortened: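 After overnight attachment at 37 C, SH-SY5Y cells get 30 min compound exposure; detection cocktail (acetylthiocholine, DTNB) then incubates 90 min at 37 C, and absorbance reflects AChE-generated thiocholine.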

[8] = biological target: Acetylcholinesterase (Homo sapiens) (UniProt P22303); experiment: Acetylcholinesterase (AChE) small molecule antagonists: enzyme-based qHTS assay (AID 1347397; calls by dose curve; note: nearly all actives have a fitted effect of over 55% in size; note: potency is the fitted concentration of half-maximal effect); conditions: Potency: AChE enzyme activity inhibition
Procedure, shortened: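 Enzyme inhibition was scored from DTNB-detected thiocholine formed by recombinant human AChE acting on acetylthiocholine. The 30 min compound preincubation and 10 min substrate reaction were both run at room temperature, with DMSO as vehicle control.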

[9] = biological target: Acetylcholinesterase (Homo sapiens) (UniProt P22303); experiment: Acetylcholinesterase (AChE) small molecule antagonists: enzyme-based qHTS assay with human liver microsomes (AID 1347399; calls by dose curve; note: nearly all actives have a fitted effect of over 60% in size); conditions: Potency: qHTS inhibition
Procedure, shortened: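 Recombinant human AChE (50 mU/mL in the enzyme mix) and human liver microsomes (0.25 mg/mL final) were preincubated with compound and NADPH (0.25 mg/mL final) for 30 min at 37 C. Acetylthiocholine/DTNB was then added; thiocholine was read colorimetrically after 10 min at room temperature.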

[10] = biological target: Cytochrome P450 2C19 (Homo sapiens) (UniProt P33261); experiment: Cytochrome P450 Family 2 Subfamily C Member 19 (CYP2C19) small molecule antagonists: luciferase reporter qHTS assay (AID 1671197); note: nearly all actives have a fitted effect of over 65% in size; note: potency is the fitted concentration of half-maximal effect
Sequence of Cytochrome P450 2C19 (Homo sapiens) (P33261 whole entry, looked up): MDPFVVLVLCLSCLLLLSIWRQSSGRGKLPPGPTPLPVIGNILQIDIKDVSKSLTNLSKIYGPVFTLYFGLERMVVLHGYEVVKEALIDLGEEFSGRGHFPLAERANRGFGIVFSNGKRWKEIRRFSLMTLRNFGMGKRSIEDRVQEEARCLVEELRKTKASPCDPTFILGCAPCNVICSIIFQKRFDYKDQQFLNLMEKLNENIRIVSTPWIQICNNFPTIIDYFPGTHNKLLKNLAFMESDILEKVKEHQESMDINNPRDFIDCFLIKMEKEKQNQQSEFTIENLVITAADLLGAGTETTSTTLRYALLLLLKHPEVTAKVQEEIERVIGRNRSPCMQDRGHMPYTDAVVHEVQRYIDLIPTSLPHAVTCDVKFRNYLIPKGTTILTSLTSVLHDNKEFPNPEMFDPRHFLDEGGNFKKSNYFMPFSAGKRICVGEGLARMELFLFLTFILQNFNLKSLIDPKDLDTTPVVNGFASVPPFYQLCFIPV
Procedure, shortened: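 First, compounds are pinned into enzyme-substrate mix and held 10 min at room temperature. Second, NADPH regeneration solution is added and plates incubate 1 h at 37C. Third, detection reagent is added and luminescence read after 20 min.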

[11] = biological target: Cytochrome P450 1A2 (Homo sapiens) (UniProt P05177); experiment: Cytochrome P450 Family 1 Subfamily A Member 2 (CYP1A2) small molecule antagonists: luciferase reporter qHTS assay (AID 1671199); note: nearly all actives have a fitted effect of over 50% in size; note: potency is the fitted concentration of half-maximal effect
Sequence of Cytochrome P450 1A2 (Homo sapiens) (P05177 whole entry, looked up): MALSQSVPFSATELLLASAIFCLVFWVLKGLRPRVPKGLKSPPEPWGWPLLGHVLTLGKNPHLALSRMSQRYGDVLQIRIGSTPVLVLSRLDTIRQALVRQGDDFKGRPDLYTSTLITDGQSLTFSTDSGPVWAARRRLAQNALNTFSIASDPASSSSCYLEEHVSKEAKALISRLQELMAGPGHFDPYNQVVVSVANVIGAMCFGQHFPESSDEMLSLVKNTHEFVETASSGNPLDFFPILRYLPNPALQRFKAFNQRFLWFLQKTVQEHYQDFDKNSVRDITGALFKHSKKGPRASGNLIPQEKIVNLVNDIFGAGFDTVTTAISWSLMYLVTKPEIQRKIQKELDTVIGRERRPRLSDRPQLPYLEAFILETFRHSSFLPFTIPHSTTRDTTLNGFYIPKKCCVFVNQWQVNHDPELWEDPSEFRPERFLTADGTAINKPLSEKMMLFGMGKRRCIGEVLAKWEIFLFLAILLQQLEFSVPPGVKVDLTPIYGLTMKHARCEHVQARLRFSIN
Procedure, shortened: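 Signal from luciferin formed by CYP1A2 from a proluciferin substrate is read as luminescence, expressed in relative luminescence units. Compounds sit with enzyme 10 min, NADPH-driven reaction runs 1 h, all at room temperature.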

[12] = biological target: Acetylcholinesterase (Homo sapiens) (UniProt P22303); experiment: Acetylcholinesterase (AChE) small molecule antagonists: fluorescence cell-based qHTS assay (AID 1347398; calls by dose curve; note: nearly all actives have a fitted effect of over 50% in size; note: potency is the fitted concentration of half-maximal effect); conditions: Potency: AChE activity
Procedure, shortened: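 Endogenous acetylcholinesterase of SH-SY5Y neuroblastoma cells is measured in situ. After overnight attachment and 30 min compound exposure, cells receive acetylthiocholine and Thiolite Green; fluorescence is read after 40 min at room temperature.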

[13] = biological target: Cytochrome P450 2D6 (Homo sapiens) (UniProt P10635); experiment: Cytochrome P450 Family 2 Subfamily D Member 6 (CYP2D6) small molecule antagonists: luciferase reporter qHTS assay (AID 1671196); note: nearly all actives have a fitted effect of over 50% in size; note: potency is the fitted concentration of half-maximal effect
Procedure, shortened: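 Inhibition of CYP2D6 was gauged by loss of luminescence, since light produced tracks the luciferin generated from a proluciferin substrate. A 10 min room-temperature preincubation preceded 1 h NADPH-supported turnover.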

[14] = biological target: Cytochrome P450 2C9 (Homo sapiens) (UniProt P11712); experiment: Cytochrome P450 Family 2 Subfamily C Member 9 (CYP2C9) small molecule antagonists: luciferase reporter qHTS assay (AID 1671198); note: nearly all actives have a fitted effect of over 50% in size; note: potency is the fitted concentration of half-maximal effect
Sequence of Cytochrome P450 2C9 (Homo sapiens) (P11712 whole entry, looked up): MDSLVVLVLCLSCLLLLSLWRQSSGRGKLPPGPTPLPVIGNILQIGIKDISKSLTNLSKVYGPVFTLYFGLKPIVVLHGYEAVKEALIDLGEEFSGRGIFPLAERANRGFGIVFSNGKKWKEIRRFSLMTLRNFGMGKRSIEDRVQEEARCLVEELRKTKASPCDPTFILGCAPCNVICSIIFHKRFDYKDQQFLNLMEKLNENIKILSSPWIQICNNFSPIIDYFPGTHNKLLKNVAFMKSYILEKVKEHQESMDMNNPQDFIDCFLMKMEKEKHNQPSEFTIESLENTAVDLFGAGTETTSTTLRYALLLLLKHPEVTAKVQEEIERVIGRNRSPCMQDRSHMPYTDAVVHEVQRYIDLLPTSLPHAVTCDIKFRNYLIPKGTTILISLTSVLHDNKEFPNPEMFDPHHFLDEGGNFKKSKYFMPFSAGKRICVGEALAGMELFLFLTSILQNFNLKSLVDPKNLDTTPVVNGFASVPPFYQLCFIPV
Procedure, shortened: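 P450-Glo proluciferin substrate with CYP2C9 enzyme; 10 min RT preincubation, then NADPH regeneration 1 h at 37C; luciferin detection reagent 20 min RT, luminescence in relative luminescence units.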

[15] = biological target: Cytochrome P450 3A4 (Homo sapiens) (UniProt P08684); experiment: Cytochrome P450 Family 3 Subfamily A Member 4 (CYP3A4) small molecule antagonists: luciferase reporter qHTS assay (AID 1671201); note: nearly all actives have a fitted effect of over 50% in size; note: potency is the fitted concentration of half-maximal effect
Sequence of Cytochrome P450 3A4 (Homo sapiens) (P08684 whole entry, looked up): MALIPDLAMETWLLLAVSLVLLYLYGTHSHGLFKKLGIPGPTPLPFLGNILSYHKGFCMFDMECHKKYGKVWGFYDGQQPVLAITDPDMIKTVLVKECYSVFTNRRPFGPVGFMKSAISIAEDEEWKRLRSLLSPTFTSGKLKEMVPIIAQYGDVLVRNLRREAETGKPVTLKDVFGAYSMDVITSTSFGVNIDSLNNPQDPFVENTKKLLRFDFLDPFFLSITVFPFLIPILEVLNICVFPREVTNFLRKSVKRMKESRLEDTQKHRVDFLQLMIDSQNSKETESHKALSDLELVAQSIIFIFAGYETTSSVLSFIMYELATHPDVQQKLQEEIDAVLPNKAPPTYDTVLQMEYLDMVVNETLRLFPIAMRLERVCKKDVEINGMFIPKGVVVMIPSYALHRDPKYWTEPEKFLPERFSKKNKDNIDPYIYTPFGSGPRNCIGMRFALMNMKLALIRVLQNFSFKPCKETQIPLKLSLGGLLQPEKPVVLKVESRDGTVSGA
Procedure, shortened: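 CYP3A4 activity was followed with a P450-Glo proluciferin substrate. Test compounds in DMSO were preincubated 10 min; NADPH regeneration then ran 1 h, and light output was read 20 min after detection reagent.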

[16] = biological target: Nuclear receptor subfamily 1 group I member 2 (Rattus norvegicus) (UniProt Q9R1A7); experiment: Rat pregnane X receptor (rPXR) activation by small molecules, qHTS assay (AID 1346983); conditions: rPXR luciferase reporter cells, One-Glo luminescence, 24 h; max activation: stronger effect = higher value; note: nearly all actives have a fitted effect of over 20% in size
Sequence of Nuclear receptor subfamily 1 group I member 2 (Rattus norvegicus) (Q9R1A7 whole entry, looked up): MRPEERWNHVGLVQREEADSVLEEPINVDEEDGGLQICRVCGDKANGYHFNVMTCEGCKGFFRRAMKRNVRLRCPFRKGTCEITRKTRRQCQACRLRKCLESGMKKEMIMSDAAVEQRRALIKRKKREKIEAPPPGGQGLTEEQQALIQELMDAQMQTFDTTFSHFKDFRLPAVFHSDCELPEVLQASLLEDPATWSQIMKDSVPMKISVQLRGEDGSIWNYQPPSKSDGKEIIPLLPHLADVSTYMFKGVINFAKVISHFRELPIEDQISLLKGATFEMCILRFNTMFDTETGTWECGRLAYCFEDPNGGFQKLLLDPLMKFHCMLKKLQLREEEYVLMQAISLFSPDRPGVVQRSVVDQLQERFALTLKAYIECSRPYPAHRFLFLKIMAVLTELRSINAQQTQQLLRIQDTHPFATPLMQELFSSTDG
Procedure, shortened: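 Cell-based rPXR activation assay: rPXR cells, 2,000 per well, rested 5hr at 37 C, then exposed to compounds in DMSO for 24 hr at 37 C. Luciferase activity read by One-Glo luminescence after 30 min at room temperature.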

[17] = biological target: Nuclear receptor subfamily 1 group I member 2 (Homo sapiens) (UniProt O75469); experiment: CYP3A4 induction through human pregnane X receptor (PXR) by small molecules, qHTS assay (AID 1346984); note: nearly all actives have a fitted effect of over 40% in size; note: potency is the fitted concentration of half-maximal effect
Procedure, shortened: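 DPX-2 reporter cells; 24h cpd, 37C; Luciferin-IPA 3uM final x3h; One-Glo 30 min RT; lumi read.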

[18] = biological target: Nuclear receptor subfamily 1 group I member 2 (Homo sapiens) (UniProt O75469); experiment: Human pregnane X receptor (PXR) activation by small molecules, qHTS assay (AID 1346985); note: nearly all actives have a fitted effect of over 40% in size; note: potency is the fitted concentration of half-maximal effect
Procedure, shortened: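 DPX-2 cells (HepG2 co-transfected with a PXR response element and a CYP3A4-promoter luciferase construct) were seeded at 2,000 per well, rested 5 hr at 37C, then exposed to DMSO-dissolved compounds for 24 hr. Activation was read as luciferase luminescence.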

| Compound | Potency [1] | Potency [2] | Potency [3] | Potency [4] | Potency [5] | Potency [6] | Potency [7] | Potency [8] | Potency [9] | Potency [10] | Potency [11] | Potency [12] | Potency [13] | Potency [14] | Potency [15] | max activation [16] [%] | Potency [17] | Potency [18] |
| --- | --- | --- | --- | --- | --- | --- | --- | --- | --- | --- | --- | --- | --- | --- | --- | --- | --- | --- |
| O.O.O.O.O.O.O.O=S(=O)([O-])[O-].[Co+2] | inactive | inactive | inactive | inactive | inactive |  |  |  |  |  |  |  |  |  |  |  |  |  |
| CO/N=C(\C(=O)OC)c1ccccc1CO/N=C(\C)c1cccc(C(F)(F)F)c1 | inactive | 0.137 µM (active) | inactive |  | inactive | 0.686 µM (active) | inactive | inactive | inactive | 3.56 µM (active) | 17.8 µM (active) |  |  |  |  |  |  |  |
| COP(=S)(NC(C)C)Oc1ccc(C)cc1[N+](=O)[O-] (stereo not drawn) | inactive | inactive | inactive | inactive | inactive | 30.6 µM (active) | inactive |  | inactive | 0.283 µM (active) |  | inactive | 44.8 µM (active) | 2.52 µM (active) | 0.633 µM (active) |  |  |  |
| CNN | inactive | inactive | inactive | inactive | inactive |  | inactive |  | inactive | inactive | inactive |  |  | inactive | inactive |  |  |  |
| N#Cc1c[nH]cc1-c1cccc2c1OC(F)(F)O2 | 12.2 µM (active) | 48.6 µM (active) | inactive |  | inactive |  | inactive | inactive | inactive | 5.64 µM (active) | 1.59 µM (active) | inactive | inactive | 20 µM (active) | inactive |  |  |  |
| O=C(CCCCl)c1ccc(F)cc1 | inactive | inactive | inactive | inactive | inactive | inactive | inactive | inactive | inactive |  |  | inactive | inactive | inactive | inactive |  |  |  |
| C[C@]12Cc3cn[nH]c3C[C@@H]1CC[C@@H]1[C@@H]2CC[C@@]2(C)[C@H]1CC[C@]2(C)O | inactive |  | inactive | inactive | inactive | 9.44 µM (active) | inactive | inactive | inactive |  | inactive | inactive |  | 0.977 µM (active) |  |  |  |  |
| CC(=O)[O-].CC(=O)[O-].O.O.[Zn+2] | inactive |  | inactive | inactive | inactive |  |  |  |  |  |  |  |  |  |  |  |  |  |
| Oc1ccc([C@H]2CNCc3c2ccc(O)c3O)cc1O | inactive | 29.8 µM (active) |  |  | inactive | inactive |  |  | inactive |  | inactive | 30.9 µM (active) | 34.7 µM (active) |  | inactive |  |  |  |
| O=C1C[C@@H]2OCC=C3CN4CC[C@]56c7ccccc7N1[C@H]5[C@H]2[C@H]3C[C@H]46 | inactive |  | inactive |  |  |  |  |  |  |  |  |  |  |  |  |  |  |  |
| Oc1ccc2[nH]cc(CCCCN3CC=C(c4ccccc4)CC3)c2c1 | inactive |  | inactive |  | 2.68 µM (active) |  |  |  |  |  |  |  |  |  |  | 4.09 |  |  |
| Nc1cc(Cl)ccc1Cl | inactive |  | inactive | inactive | inactive | inactive | inactive | inactive | inactive | inactive | 31.5 µM (active) | inactive | inactive | inactive |  |  |  |  |
| CC(Cc1ccc(O)cc1)NCC(O)c1cc(O)cc(O)c1 (stereo not drawn) | inactive |  | inactive | inactive | inactive | inactive |  |  |  |  | inactive |  | 9.77 µM (active) |  | inactive | -1.7 | inactive | inactive |
| CCC(OC(C)=O)C(CC(C)NC)(c1ccccc1)c1ccccc1 (stereo not drawn) | 69.2 µM (active) | 69.2 µM (active) |  | 69.2 µM (active) | 8.78 µM (active) |  | inactive | inactive | inactive | 32 µM (active) | inactive | inactive | 14.3 µM (active) |  |  |  |  |  |
| CCOP(=O)(Sc1ccccc1)Sc1ccccc1 | inactive |  | inactive | inactive | inactive |  | 3.99 µM (active) | 17.8 µM (active) |  | 8.94 µM (active) | 10 µM (active) |  |  | 28.3 µM (active) | inactive |  |  |  |
| CN1CCc2cc(Cl)c(O)cc2[C@H]2c3ccccc3CC[C@@H]21 | inactive |  | inactive |  | 9.52 µM (active) |  |  |  | inactive | inactive |  |  | 0.0078 µM (active) | inactive | inactive | 0.833 | 2.24 µM (active) | 2.24 µM (active) |
| CN1CCc2cc3c(cc2C1O)OCO3 (stereo not drawn) | inactive |  | inactive |  | inactive |  |  |  |  |  | 40.2 µM (active) |  | 2.01 µM (active) | inactive | inactive |  |  |  |
| CC#C[C@]1(O)CC[C@H]2[C@@H]3C[C@H](C)C4=CC(=O)CC[C@]4(C)[C@H]3CC[C@@]21C | inactive |  | inactive | inactive | inactive | 23.7 µM (active) | inactive | inactive | inactive |  | inactive | inactive |  |  |  |  |  |  |
